Assay results as given in ChEMBL document CHEMBL3988442, “University of Dundee, Small-Polar-MMV Screening Library” (2021).
For some of these results: Results with a measured potency or affinity are listed apart.

How the values were obtained:
Parameters in all cases: scale not given: direction of the effect not stated beside the values
[1] = molecular target: Protein translocase subunit SecA (Escherichia coli (strain K12)) (UniProt P10408); assay: Assay to Identify E. coli SecA ATPase Inhibitors; assay type: functional; conditions: 30 µM
Sequence of Protein translocase subunit SecA (Escherichia coli (strain K12)) (P10408 whole entry): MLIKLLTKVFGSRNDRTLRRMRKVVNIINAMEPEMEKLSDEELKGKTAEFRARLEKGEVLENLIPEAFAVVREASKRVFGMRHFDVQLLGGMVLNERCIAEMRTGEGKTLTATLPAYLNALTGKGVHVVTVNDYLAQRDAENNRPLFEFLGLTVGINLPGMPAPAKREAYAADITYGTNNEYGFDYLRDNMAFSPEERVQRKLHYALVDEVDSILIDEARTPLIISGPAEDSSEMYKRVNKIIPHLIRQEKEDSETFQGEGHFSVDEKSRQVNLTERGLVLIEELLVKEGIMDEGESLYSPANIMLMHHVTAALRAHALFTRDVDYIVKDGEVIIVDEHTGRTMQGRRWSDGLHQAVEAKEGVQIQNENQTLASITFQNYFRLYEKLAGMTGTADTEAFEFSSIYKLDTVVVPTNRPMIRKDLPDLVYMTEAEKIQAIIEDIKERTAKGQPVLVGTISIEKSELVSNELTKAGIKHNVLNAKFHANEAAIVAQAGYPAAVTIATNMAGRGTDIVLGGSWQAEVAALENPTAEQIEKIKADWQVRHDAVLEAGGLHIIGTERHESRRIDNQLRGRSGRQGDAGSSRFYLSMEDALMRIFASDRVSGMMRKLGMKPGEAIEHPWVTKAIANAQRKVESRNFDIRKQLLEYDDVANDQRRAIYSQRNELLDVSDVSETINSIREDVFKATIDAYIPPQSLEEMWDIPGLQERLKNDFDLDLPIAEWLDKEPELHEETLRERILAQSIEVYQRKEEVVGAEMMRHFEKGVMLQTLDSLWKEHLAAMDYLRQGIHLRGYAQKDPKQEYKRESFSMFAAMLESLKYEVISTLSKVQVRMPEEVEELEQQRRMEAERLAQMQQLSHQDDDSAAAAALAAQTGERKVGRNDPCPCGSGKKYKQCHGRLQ

[2] = molecular target: T1, Ubiquitin-activating enzyme e1, putative (Leishmania donovani (strain BPK282A1)) (UniProt E9BSI1); assay: Leishmania donovani Ubiquitin Activating Enzyme (LdE1); assay type: functional; conditions: 30 µM
T1 sequence (whole entry): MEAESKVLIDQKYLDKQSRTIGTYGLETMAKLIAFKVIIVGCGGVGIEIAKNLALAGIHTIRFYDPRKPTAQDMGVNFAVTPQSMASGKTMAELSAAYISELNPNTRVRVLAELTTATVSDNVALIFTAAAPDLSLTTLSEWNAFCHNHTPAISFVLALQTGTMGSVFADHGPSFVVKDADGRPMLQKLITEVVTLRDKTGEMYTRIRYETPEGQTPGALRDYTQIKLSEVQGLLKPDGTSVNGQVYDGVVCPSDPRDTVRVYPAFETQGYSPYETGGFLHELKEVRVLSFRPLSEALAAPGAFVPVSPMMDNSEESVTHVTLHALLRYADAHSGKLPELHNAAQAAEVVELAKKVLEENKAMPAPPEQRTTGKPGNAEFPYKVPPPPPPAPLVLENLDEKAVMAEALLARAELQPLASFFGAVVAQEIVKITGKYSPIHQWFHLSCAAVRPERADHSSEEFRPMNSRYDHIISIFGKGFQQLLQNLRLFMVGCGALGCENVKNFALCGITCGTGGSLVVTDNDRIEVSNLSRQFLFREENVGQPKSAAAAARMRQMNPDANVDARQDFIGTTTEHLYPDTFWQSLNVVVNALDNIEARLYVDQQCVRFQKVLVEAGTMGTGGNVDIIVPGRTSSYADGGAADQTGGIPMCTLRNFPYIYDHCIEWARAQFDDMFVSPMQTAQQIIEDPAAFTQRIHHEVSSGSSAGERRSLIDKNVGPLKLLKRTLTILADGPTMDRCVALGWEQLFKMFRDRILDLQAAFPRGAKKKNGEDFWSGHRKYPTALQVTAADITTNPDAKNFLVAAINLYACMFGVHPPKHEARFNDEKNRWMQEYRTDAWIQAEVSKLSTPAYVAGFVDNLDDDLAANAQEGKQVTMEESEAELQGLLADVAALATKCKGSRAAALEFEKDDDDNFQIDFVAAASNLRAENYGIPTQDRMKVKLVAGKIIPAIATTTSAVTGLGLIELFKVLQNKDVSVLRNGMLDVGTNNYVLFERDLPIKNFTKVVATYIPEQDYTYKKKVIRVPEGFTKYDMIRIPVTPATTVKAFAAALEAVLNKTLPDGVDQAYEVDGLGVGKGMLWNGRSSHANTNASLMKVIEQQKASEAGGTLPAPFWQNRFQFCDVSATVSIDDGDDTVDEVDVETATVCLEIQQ

[3] = molecular target: AMP-activated protein kinase, AMPK (Homo sapiens) (UniProt P54646+O43741+P54619+Q9UGJ0+Q9Y478+Q13131+Q9UGI9); assay: AMP-dependent Kinase enzyme assay. An in vitro enzyme assay that detects ADP turnover that is directly proportional to AMPK activity. This uses naive AMPK that is activated during the assay with MK-8722; assay type: functional; conditions: 30 µM
[4] = molecular target: Sialic acid-binding Ig-like lectin 9 (Homo sapiens) (UniProt Q9Y336); assay: Hs-Siglec9 ALPHAscreen SOP 20170721; conditions: 10 µM
Sequence of Sialic acid-binding Ig-like lectin 9 (Homo sapiens) (Q9Y336 whole entry): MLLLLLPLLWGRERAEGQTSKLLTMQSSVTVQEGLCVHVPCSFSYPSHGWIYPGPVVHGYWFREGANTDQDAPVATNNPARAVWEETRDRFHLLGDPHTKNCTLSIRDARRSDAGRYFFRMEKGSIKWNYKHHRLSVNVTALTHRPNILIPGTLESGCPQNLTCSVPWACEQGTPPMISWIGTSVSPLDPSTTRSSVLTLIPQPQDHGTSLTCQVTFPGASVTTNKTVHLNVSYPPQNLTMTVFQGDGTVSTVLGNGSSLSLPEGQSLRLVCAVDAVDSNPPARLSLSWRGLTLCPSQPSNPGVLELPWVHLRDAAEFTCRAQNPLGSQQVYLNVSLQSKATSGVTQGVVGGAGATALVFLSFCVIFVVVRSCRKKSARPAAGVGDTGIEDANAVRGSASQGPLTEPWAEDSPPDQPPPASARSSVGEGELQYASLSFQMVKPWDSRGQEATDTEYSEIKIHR

[5] = tested on: Trypanosoma cruzi; assay: Trypanosoma cruzi phosphomannomutase and mannose-1-phosphate guanylyltransferase assay; assay type: functional; conditions: 10 µM
[6] = molecular target: T2, Arginase-2, mitochondrial (Homo sapiens) (UniProt P78540); assay: in vitro enzyme assay to detect the production of urea directly proportional to the activity of Arginase II; assay type: functional; conditions: 33.3 µM; note: in the data most compounds retested in dose-response had high values
T2 sequence (whole entry): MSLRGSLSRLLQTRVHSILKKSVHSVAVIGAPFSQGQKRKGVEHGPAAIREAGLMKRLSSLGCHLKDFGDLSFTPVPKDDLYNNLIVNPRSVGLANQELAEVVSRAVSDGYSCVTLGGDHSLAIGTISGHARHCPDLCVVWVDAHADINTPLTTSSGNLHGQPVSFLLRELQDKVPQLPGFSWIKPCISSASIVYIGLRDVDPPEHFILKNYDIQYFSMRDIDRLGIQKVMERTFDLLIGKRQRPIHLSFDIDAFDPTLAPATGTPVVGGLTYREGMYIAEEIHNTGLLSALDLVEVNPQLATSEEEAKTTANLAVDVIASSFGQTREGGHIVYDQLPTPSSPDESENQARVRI

[7] = molecular target: T3, Proteasome subunit beta (Trypanosoma cruzi) (UniProt O96673); assay: Trypanosoma cruzi proteasome chymotrypsin-like activity (TcProtChymo) assay.; note: in the data most compounds retested in dose-response had high values; assay type: functional; conditions: 9.37 µM
T3 sequence (whole entry): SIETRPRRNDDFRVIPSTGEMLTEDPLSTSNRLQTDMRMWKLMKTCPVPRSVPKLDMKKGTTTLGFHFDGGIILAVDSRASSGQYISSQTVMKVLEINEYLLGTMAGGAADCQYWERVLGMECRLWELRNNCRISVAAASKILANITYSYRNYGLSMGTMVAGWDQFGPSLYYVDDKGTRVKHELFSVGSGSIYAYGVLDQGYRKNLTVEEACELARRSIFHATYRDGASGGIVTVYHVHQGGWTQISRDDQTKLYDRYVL

[8] = species on record: Homo sapiens; assay: To identify inhibition of the IFN signalling (Jak-Stat) pathway via expression of an eGFP reporter gene under the control of an IFN-stimulated response element (ISRE) containing MxA promoter.; assay type: functional; conditions: 30 µM
[9] = molecular target: T4, Tyrosyl-tRNA synthetase, putative (Trypanosoma cruzi (strain CL Brener)) (UniProt Q4DSP6); assay: Trypanosoma cruzi tyrosyl tRNA synthetase (TcYRS) _High Tyrosine SOP; assay type: functional; conditions: 30 µM; note: in the data most compounds retested in dose-response had high values
T4 sequence (whole entry): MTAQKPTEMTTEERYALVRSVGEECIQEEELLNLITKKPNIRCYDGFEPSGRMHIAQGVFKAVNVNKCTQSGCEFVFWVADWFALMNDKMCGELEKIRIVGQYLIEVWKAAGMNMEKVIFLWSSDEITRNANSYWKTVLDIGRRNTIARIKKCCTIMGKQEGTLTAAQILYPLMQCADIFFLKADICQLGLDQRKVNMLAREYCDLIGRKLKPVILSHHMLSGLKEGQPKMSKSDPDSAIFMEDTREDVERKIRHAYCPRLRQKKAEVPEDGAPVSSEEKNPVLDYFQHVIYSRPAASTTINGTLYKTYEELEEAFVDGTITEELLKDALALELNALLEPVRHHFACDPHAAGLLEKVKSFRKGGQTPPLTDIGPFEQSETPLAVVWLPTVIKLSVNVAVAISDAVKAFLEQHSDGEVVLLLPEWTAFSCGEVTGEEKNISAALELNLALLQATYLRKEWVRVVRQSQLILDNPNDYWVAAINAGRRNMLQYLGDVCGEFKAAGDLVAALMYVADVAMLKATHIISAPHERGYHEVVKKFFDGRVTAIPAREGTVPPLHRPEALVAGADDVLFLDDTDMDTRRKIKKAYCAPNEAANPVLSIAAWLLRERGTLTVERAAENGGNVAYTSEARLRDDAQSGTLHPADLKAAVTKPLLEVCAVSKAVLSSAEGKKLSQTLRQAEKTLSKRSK

[10] = molecular target: T4, Tyrosyl-tRNA synthetase, putative (Trypanosoma cruzi (strain CL Brener)); assay: Trypanosoma cruzi tyrosyl tRNA synthetase (TcYRS) SOP; assay type: functional; conditions: 30 µM
[11] = molecular target: Chromo domain-containing protein 1 (Saccharomyces cerevisiae (strain ATCC 204508 / S288c) (Baker's yeast)) (UniProt P32657); assay: ScCHD-1 Enzyme Inhibition Assay; assay type: functional; conditions: 30 µM; note: in the data most compounds retested in dose-response had high values
Sequence of Chromo domain-containing protein 1 (Saccharomyces cerevisiae (strain ATCC 204508 / S288c) (Baker's yeast)) (P32657 whole entry, the tested form may be a part): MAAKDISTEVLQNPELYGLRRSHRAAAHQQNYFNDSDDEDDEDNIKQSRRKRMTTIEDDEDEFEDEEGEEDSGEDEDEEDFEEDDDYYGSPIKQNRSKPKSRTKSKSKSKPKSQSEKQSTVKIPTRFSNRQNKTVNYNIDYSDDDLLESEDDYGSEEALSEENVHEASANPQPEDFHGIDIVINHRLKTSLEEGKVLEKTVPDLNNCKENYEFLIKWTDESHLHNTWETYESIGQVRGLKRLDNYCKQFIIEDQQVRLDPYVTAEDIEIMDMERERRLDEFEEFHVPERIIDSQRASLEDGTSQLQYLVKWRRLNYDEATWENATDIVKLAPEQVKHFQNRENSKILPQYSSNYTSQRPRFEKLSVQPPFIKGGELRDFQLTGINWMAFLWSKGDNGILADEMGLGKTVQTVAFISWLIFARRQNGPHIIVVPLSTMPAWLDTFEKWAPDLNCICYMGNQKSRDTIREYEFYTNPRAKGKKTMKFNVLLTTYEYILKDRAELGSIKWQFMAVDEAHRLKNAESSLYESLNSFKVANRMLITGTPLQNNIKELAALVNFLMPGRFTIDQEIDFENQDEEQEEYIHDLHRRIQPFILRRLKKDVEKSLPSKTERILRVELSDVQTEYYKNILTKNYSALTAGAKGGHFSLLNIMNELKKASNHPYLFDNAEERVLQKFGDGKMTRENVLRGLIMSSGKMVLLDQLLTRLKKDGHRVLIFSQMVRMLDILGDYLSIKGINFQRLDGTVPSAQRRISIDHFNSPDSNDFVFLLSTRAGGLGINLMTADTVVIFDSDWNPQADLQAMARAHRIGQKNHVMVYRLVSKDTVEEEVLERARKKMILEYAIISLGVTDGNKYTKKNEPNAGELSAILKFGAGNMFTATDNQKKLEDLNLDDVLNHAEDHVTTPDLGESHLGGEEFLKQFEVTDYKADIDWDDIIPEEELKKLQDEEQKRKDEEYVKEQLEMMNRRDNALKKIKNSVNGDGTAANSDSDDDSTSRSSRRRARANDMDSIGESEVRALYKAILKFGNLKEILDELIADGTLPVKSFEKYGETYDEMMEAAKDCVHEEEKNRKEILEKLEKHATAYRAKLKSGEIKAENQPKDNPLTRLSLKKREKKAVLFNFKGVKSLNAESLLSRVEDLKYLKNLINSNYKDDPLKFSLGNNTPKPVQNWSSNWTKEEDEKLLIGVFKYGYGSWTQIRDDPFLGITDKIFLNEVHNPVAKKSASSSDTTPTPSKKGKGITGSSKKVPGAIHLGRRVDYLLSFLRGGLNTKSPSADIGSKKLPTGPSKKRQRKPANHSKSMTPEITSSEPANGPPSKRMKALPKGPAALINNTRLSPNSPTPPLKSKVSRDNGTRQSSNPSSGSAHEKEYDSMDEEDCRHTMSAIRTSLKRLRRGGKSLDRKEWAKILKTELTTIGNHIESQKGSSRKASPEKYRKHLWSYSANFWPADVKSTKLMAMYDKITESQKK

SMILES | Percent Effect [1] [%] | Percent Effect [2] [%] | Percent Effect [3] [%] | Percent Effect [4] [%] | Percent Effect [5] [%] | Percent Effect [6] [%] | Percent Effect [7] [%] | Percent Effect [8] [%] | Percent Effect [9] [%] | Percent Effect [10] [%] | Percent Effect [11] [%]
CC(=O)c1ccccc1C(=O)NCC1(CO)CC1 | -0.313 | 10.8 | -5.63 | 7.79 | 1.16 | -4.29 | 3.79 | 21.2 | 4.76 | -4.88 | -0.424
Cc1ccsc1C(=O)NCCCn1nc2ccccn2c1=O | -1.75 | 16.2 | -0.37 | -0.759 | -3.99 | 1.66 | 9.52 | 20.9 | 5.94 | 18.3 | -8.98
CC(C)N(C)CCCNC(=O)c1cnc(-c2ccccc2)nc1 | -6.93 | 21.6 | 1.03 | 23.6 | 6.75 | 7.2 | 8.67 | -4.42 | 4.3 | 18.5 | -10.6
CC(C)Cc1noc(CN(C)C(=O)C2COc3ccccc3C2)n1 (stereo not given) | -3.93 | 5.2 | -1.17 | 6.48 | -0.0983 | -27.6 | 14.3 | -9.36 | -1.07 | 13.6 | 0.431
COCCNC(=O)c1cc2c(s1)CCN2C(=O)c1ccccc1 | -6.01 | 10.7 | -16.6 | 4.96 | 1.35 | -53.9 | 9.74 | -0.33 | 6.25 | 15 | 6.46
NC(=O)c1ccc(CN2CCCC(N3CCCC3)C2)cc1 (stereo not given) | -3.01 | 18.9 | -3.31 | -0.296 | 2.54 | 5 | 23.8 | -1.33 | 7.92 | 15.8 | -6.1
CC(C)(C)OC(=O)NC(C)(C)c1noc(CN2CCCCC2)n1 | -5.9 | 8 | -1.12 | -1.61 | -3.02 | 1.04 | 9.07 | 13.4 | 2.73 | 8.64 | -7.41
Cc1cc(N2CCN(Cc3nccn3C)CC2)cc(C)n1 | -3.69 | 1.39 | -5.16 | -5.41 | -5.93 | -0.883 | 12.1 | -10.6 | 0 | -2.56 | -1.23
c1cnn(CC2CN(Cc3ccc(-n4ccnc4)cc3)CCO2)c1 (stereo not given) | -2.02 | 17.7 | -6.89 | 4.49 | 3.68 | 0.76 | 6.14 | 0.886 | 9.36 | 24.1 | -2.59
COCCCNC(=O)CCn1nc(C)c2ccccc21 | -3.61 | 6.67 | 0.569 | 3.25 | -6.09 | -6.16 | 15 | 2.4 | 3.17 | 2.56 | -8.28
CC(C)n1c(=O)nc2n1C(=O)N(c1ccc(F)cc1)C2 | -3.14 | 13.2 | 0.365 | 6.05 | 0.682 | -2.37 | 13.9 | -9.89 | 4.25 | 7.79 | -5.52
CCn1cc(N2Cc3nc(N4CCOCC4)ncc3C2=O)cn1 | -4.68 | 17.3 | -4.89 | 0.208 | 0.786 | -9.33 | 4.44 | -2.82 | 2.12 | 5.13 | -15.2
O=C(Nc1cccc(CNCc2cccs2)c1)C1CCCC1 | -4.41 | 13.2 | -0.852 | -3.26 | 2.15 | -2.16 | 2.45 | 3.75 | 6.4 | 18.5 | -4.46
Cc1cc(C(=O)N2CCCCC2c2nc(C)cs2)[nH]n1 (stereo not given) | -4.07 | 5.2 | 0.468 | -1.4 | 5.62 | -4.27 | -2.03 | -9.54 | 4.85 | 12.2 | 84.3
Cn1cc(C(=O)NC2CCN(C(=O)NCC3CCSCC3)CC2)cn1 | -7.28 | 6.33 | 11.5 | 2.29 | -2.15 | 2.37 | 8.75 | 24.4 | 11.5 | 15.2 | 1.7
COc1ccc(CN2CC[C@H]3[C@H]2CCN3C(=O)c2cnn(C)c2)cc1 | -0.777 | 13.5 | 4.48 | -12.3 | -3.23 | 2.87 | 12.2 | 9.65 | 1.08 | 7.69 | -5.75
Cc1ccc(CNCC2CCc3nnc(C(C)C)n3C2)s1 (stereo not given) | -1.99 | -1.39 | -8.87 | -3.91 | -1.46 | -3.97 | 4.56 | -6.98 | 1.05 | 0 | -1.15
O=C(c1ccnnc1)N1CCN2C[C@H](Oc3cccc(F)c3)C[C@H]2C1 | -1.92 | 8 | -1.06 | 6.61 | -2.7 | -20.2 | 1.37 | -0.178 | -2.08 | 10 | -6.63
COCC1c2c(cnn2CC2CC2)CCN1Cc1ccc(OC)cc1 (stereo not given) | 0.566 | -5.33 | -0.782 | 3.28 | -0.772 | -53.2 | 9.23 | 91.4 | -4.17 | 2.5 | -3.58
Cc1cc(C)n(-c2cncc(NCCNC(=O)C(C)C)n2)n1 | -6.42 | 8.11 | -5.29 | -1.97 | -3.03 | 0.248 | 10.4 | -9.83 | 4.3 | 6.17 | -5.51
